test system: Vero E6 infected with SARS-CoV-2; assay: inhibition of SARS-CoV-2 cytopathic effect; higher = more antiviral protection, active = above 15; details: 833.33 nM; 48 h

| Compound | inhibition of SARS-CoV-2 cytopathic effect |
| --- | --- |
| Cc1cnc(-c2cnc(NCCNc3ccc(C#N)cn3)nc2-c2ccc(Cl)cc2Cl)[nH]1 | 3.98% (inactive) |
| CC1(C)C(=O)N(c2ccc(C#N)c(C(F)(F)F)c2)C(=O)N1CCCCO | 0.45% (inactive) |
| Fc1ccc(C(c2ccc(F)cc2)N2CCN(C/C=C/c3ccccc3)CC2)cc1 [flunarizine] | -2.17% (inactive) |
| O=c1cc(N2CCOCC2)oc2c(-c3cccc4c3sc3ccccc34)cccc12 | 8.27% (inactive) |
| CCCNC(=O)NS(=O)(=O)c1ccc(Cl)cc1 [chlorpropamide] | -0.4% (inactive) |
| Cc1ccc(-c2c(-c3nn(C)c4ncnc(N5CC[C@H](N6CCCCC6)C5)c34)cnn2C)cc1 | -2.4% (inactive) |
| N[C@@H](CSS(=O)(=O)O)C(=O)O [S-sulfo-L-cysteine] | 1.93% (inactive) |
| COc1cc(C(=O)NCc2ccc(OCCN(C)C)cc2)cc(OC)c1OC [trimethobenzamide] | -1.81% (inactive) |
| CO[C@H]1O[C@@H]2O[C@@]3(C)CC[C@H]4[C@H](C)CC[C@@H]([C@H]1C)[C@@]24OO3 [artemether] | -2.72% (inactive) |
| COCCCN1CCC(NC(=O)c2cc(Cl)c(N)c3c2OCC3)CC1 [prucalopride] | 3.32% (inactive) |
| Cn1cc([S+](C)[O-])c(=O)c2ccc(F)cc21 (stereo unspecified) [flosequinan] | 2.01% (inactive) |
| N[C@@H](C(=O)N[C@@H]1C(=O)N2C(C(=O)O)=C(Cl)CC[C@H]12)c1ccccc1 [loracarbef] | 1.17% (inactive) |
| Nc1nc(O)c2nc(Br)n([C@@H]3O[C@@H]4COP(=O)(O)O[C@H]4[C@H]3O)c2n1 [8-bromo-cGMP] | 1.94% (inactive) |
| CCCC(=O)N1CCCN(c2nc(N)c3cc(OC)c(OC)cc3n2)CC1 [bunazosin] | 0.02% (inactive) |
| Oc1ccc2c3c1O[C@H]1[C@@H](O)CC[C@@]4(O)[C@@H](C2)N(CC2CCC2)CC[C@]314 [nalbuphine] | 0.68% (inactive) |
| Nc1ccc(S(=O)(=O)Nc2nccs2)cc1 [sulfathiazole] | 1.1% (inactive) |
| CC[C@H](/C=C/[C@@H](C)[C@H]1CC[C@H]2[C@@H]3CC=C4C[C@@H](O)CC[C@]4(C)[C@H]3CC[C@]12C)C(C)C [Stigmasterol (Stigmasterin)] | 0.29% (inactive) |
| Cc1nn(C)c2c1C(c1cccc(Cl)c1)=NCCN2 [zometapine] | -0.92% (inactive) |

same assay, conditions: 10000 nM; 48 h

| Compound | inhibition of SARS-CoV-2 cytopathic effect |
| --- | --- |
| Cc1cnc(-c2cnc(NCCNc3ccc(C#N)cn3)nc2-c2ccc(Cl)cc2Cl)[nH]1 | 12.1% (inactive) |
| CC1(C)C(=O)N(c2ccc(C#N)c(C(F)(F)F)c2)C(=O)N1CCCCO | 1.21% (inactive) |
| Fc1ccc(C(c2ccc(F)cc2)N2CCN(C/C=C/c3ccccc3)CC2)cc1 [flunarizine] | -3.88% (inactive) |
| O=c1cc(N2CCOCC2)oc2c(-c3cccc4c3sc3ccccc34)cccc12 | 36.8% (active) |
| CCCNC(=O)NS(=O)(=O)c1ccc(Cl)cc1 [chlorpropamide] | -2.67% (inactive) |
| Cc1ccc(-c2c(-c3nn(C)c4ncnc(N5CC[C@H](N6CCCCC6)C5)c34)cnn2C)cc1 | -0.65% (inactive) |
| N[C@@H](CSS(=O)(=O)O)C(=O)O [S-sulfo-L-cysteine] | 0.23% (inactive) |
| COc1cc(C(=O)NCc2ccc(OCCN(C)C)cc2)cc(OC)c1OC [trimethobenzamide] | -0.65% (inactive) |
| CO[C@H]1O[C@@H]2O[C@@]3(C)CC[C@H]4[C@H](C)CC[C@@H]([C@H]1C)[C@@]24OO3 [artemether] | 0.52% (inactive) |
| COCCCN1CCC(NC(=O)c2cc(Cl)c(N)c3c2OCC3)CC1 [prucalopride] | 1.47% (inactive) |
| Cn1cc([S+](C)[O-])c(=O)c2ccc(F)cc21 (stereo unspecified) [flosequinan] | 0.19% (inactive) |
| N[C@@H](C(=O)N[C@@H]1C(=O)N2C(C(=O)O)=C(Cl)CC[C@H]12)c1ccccc1 [loracarbef] | 5.45% (inactive) |
| Nc1nc(O)c2nc(Br)n([C@@H]3O[C@@H]4COP(=O)(O)O[C@H]4[C@H]3O)c2n1 [8-bromo-cGMP] | 1.61% (inactive) |
| CCCC(=O)N1CCCN(c2nc(N)c3cc(OC)c(OC)cc3n2)CC1 [bunazosin] | 0.07% (inactive) |
| Oc1ccc2c3c1O[C@H]1[C@@H](O)CC[C@@]4(O)[C@@H](C2)N(CC2CCC2)CC[C@]314 [nalbuphine] | 0.06% (inactive) |
| Nc1ccc(S(=O)(=O)Nc2nccs2)cc1 [sulfathiazole] | -0.08% (inactive) |
| CC[C@H](/C=C/[C@@H](C)[C@H]1CC[C@H]2[C@@H]3CC=C4C[C@@H](O)CC[C@]4(C)[C@H]3CC[C@]12C)C(C)C [Stigmasterol (Stigmasterin)] | -0.01% (inactive) |
| Cc1nn(C)c2c1C(c1cccc(Cl)c1)=NCCN2 [zometapine] | -4.7% (inactive) |

— the supplement of paper PMC13380429
